# According to the supplement of paper PMC10121225:
# Counter-ions that a name gives are not always drawn.
# Test system: hN + hpA co-culture (H1 iNGN2 human neurons + human primary astrocytes)
# Assay: presynaptic density (SYNAPSIN1 puncta per MAP2 neurite area), Z-score vs DMSO controls; higher = more presynaptic puncta (synapse-promoting)
# Conditions: 3 µM; 72 h
# 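Also: immunostained co-cultures imaged by high-content microscopy, Z-score per plate against mean and SD of 0.1% DMSO wells, compounds added on differentiation day 18, analysed day 21.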
row,SMILES,presynaptic density (Z-score)
1,O=C1C(=O)N(Cc2ccc(Cl)c(Cl)c2)c2ccccc21 [1-[(3 4-Dichlorophenyl)methyl]-1H-indole-2 3-dione],-0.359
2,COc1cc2c(Nc3ccc(NC(=O)c4ccccc4)cc3)ncnc2cc1OCCCN1CCOCC1,-1.71
3,Nc1cccc2c1C(=O)N(C1CCC(=O)NC1=O)C2=O (stereo not drawn) [Pomalidomide],0.469
4,COc1ccccc1S(=O)(=O)Nc1ccc2c(c1)CN(C)C(=O)N2,0.796
5,Cc1cnc(NC(=O)Nc2cc(Br)c(C)cc2OC[C@@H]2CNCCO2)cn1,-0.602
6,O=C(O)/C=C/c1ccc(Cn2ccnc2)cc1 [Ozagrel HCl],-0.679
7,CCc1cc(Nc2nccc(-c3c(-c4ccc(OC)c(C(=O)Nc5c(F)cccc5F)c4)nc4ccccn34)n2)c(OC)cc1N1CCC(N2CCN(S(C)(=O)=O)CC2)CC1,0.31
8,O=C1NC(=O)C(c2ccccc2[N+](=O)[O-])=C1Nc1ccc(O)c(Cl)c1,-0.662
9,C[C@]1(c2nc3c(C(N)=O)cccc3[nH]2)CCCN1 [Veliparib (ABT-888)],0.43
10,COCCOc1ccc2c(c1)ncn2-c1ccc2cccc(N3CCC(N)CC3)c2n1,-0.271
11,CCn1c(-c2nonc2N)nc2c(C#CC(C)(C)O)ncc(OC[C@H]3CCCNC3)c21,-0.664
12,CC(C)NCC(O)COc1cccc2ccccc12 (stereo not drawn) [Propranolol HCl],0.278
13,Nc1nc(OCc2cc(Br)cs2)c2[nH]cnc2n1 [Lomeguatrib],-0.621
14,CCOC(=O)C1=C(C)NC(C)=C(C(=O)OC)C1c1cccc(Cl)c1Cl (stereo not drawn) [Felodipine],-1.18
15,O=C(O)/C=C/c1ccc(Cn2ccnc2)cc1 [Ozagrel],-0.554
16,COc1ccc([C@]2(C#N)CC[C@@H](C(=O)O)CC2)cc1OC1CCCC1 [Cilomilast],-0.137
17,NC(=O)c1cccc(-c2cccc(OC(=O)NC3CCCCC3)c2)c1,-1.17
18,COc1cc(OC2CCN(C)CC2)ccc1Nc1ncc2c(n1)n(C1CCCC1)c(=O)n2C,-0.583
19,O=C(NNc1nc2cc(F)ccc2n2cccc12)c1cnccn1,-1.29

row,SMILES,presynaptic density (Z-score)
1,COc1cc(Br)c(Nc2nc(-c3c(C)nc4ncccn34)cs2)c(Br)c1,-2
2,Oc1nc(-c2ccc(C(F)(F)F)cc2)nc2c1CSCC2,0.167
3,CCCS(=O)(=O)Nc1ccc(F)c(C(=O)c2c[nH]c3ncc(-c4ccc(Cl)cc4)cc23)c1F,-0.231
4,Cc1cc(C(N)=O)ccc1-n1c(CCC(=O)O)ccc1-c1ccc(-n2ccnc2)cc1,-0.771
5,Cc1c(Cl)cccc1Nc1ccccc1C(=O)O [Tolfenamic acid],-0.187
6,Cc1cc(C(C)(C)C)c(O)c(C)c1CC1=NCCN1 [Oxymetazoline HCl],-0.235
7,Nc1nc(N)c2nc(-c3ccccc3)c(N)nc2n1 [Triamterene],-0.407
8,CCCC(=O)Nc1cccc(NC(=O)c2ccccc2Br)c1,-0.374
9,CC(C)c1c(C(=O)Nc2ccccc2)c(-c2ccccc2)c(-c2ccc(F)cc2)n1CC[C@@H](O)C[C@@H](O)CC(=O)O,-2.01
10,CC(C)c1ccc(NC(=O)Cn2cnc3c2c(=O)n(C)c(=O)n3C)cc1,-0.215
11,COc1ccc2cccc(CCNC(C)=O)c2c1 [Agomelatine],-0.284
12,CC(C)(C#N)c1cc(Cn2cncn2)cc(C(C)(C)C#N)c1,-0.628
13,Cc1[nH]c2ccccc2c1C1=C(NCCc2ccc(F)cc2)C(=O)N(C)C1=O,-0.562
14,CCN(CC)CCNC(=O)c1cc(Cl)c(N)cc1OC [MetoclopraMide HCl],0.023
15,CNC(=C[N+](=O)[O-])NCCSCc1ccc(CN(C)C)o1 [Ranitidine],-0.33
16,CC(NC(=O)c1ccccc1N=Cc1c(O)ccc2ccccc12)c1ccccc1 (stereo not drawn),0.165
17,Cc1nnc(C(=O)NC(C)(C)c2nc(C(=O)NCc3ccc(F)cc3)c(O)c(=O)n2C)o1 [Raltegravir (MK-0518)],-0.683
18,COc1cc(F)c(C(C)C)cc1-c1ccc(C(F)(F)F)cc1CN1C(=O)O[C@H](c2cc(C(F)(F)F)cc(C(F)(F)F)c2)[C@@H]1C [Anacetrapib (MK-0859)],-0.588
19,CN(Cc1cnc2nc(N)nc(N)c2n1)c1ccc(C(=O)N[C@@H](CCC(=O)O)C(=O)O)cc1 [Methotrexate],-0.494
